Data taken from PubChem BioAssay (EPA / NIEHS).
Inconclusive results are not listed. The source made the active and inactive calls. Rule for the calls, unless noted: active = hit-call score of the fitted dose curve at least 0.9, where 1 is the maximum; inactive = score below 0.9.

What was measured:
[1] = CCTE_Shafer_MEA_acute_firing_rate_mean: CCTE's Neural Acute Assay for Mean Firing Rate, Shafer Lab (AID 2284009);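 note: analyzed for loss of signal so actives lower firing rate relative to DMSO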
In short: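 Primary rat cortical neurons on 16-electrode MEA wells were exposed on DIV 13 or 15 to compound (0.03-40 uM). Spike counts per recording time, averaged over electrodes, were compared between 40-min baseline and 40-min post-exposure recordings as percent change.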

[2] = CCTE_Shafer_MEA_acute_burst_number: CCTE's Neural Acute Assay for Single-Electrode Bursts, Shafer Lab (AID 2284013)
In short: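 Primary rat cortical neurons on 16-electrode MEA wells, DIV 13 or 15, exposed to compound (0.03-40 uM; ≥3 wells); 40-min recordings at 37 C before and after treatment. Burst count expressed as percent change from baseline, DMSO as negative control.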

[3] = CCTE_Shafer_MEA_acute_burst_duration_mean: CCTE's Neural Acute Assay for Mean Burst Duration, Shafer Lab (AID 2284014);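 note: hits are decreases in mean burst duration relative to DMSO controls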
In short: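 Mean burst duration was compared between a 40 min baseline and a 40 min recording in the presence of compound (0.03-40 uM, 37 C), giving percent change per well. Cultures were rat cortical neurons at DIV 13 or 15; wells needed ≥10 active electrodes.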

[4] = CCTE_Shafer_MEA_acute_per_burst_spike_number_mean: CCTE's Neural Acute Assay for Average Number of Spikes Per Burst, Shafer Lab (AID 2284015);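 note: hits are decreases in mean spikes per burst versus baseline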
In short: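 Primary rat cortical neurons on 48-well MEA plates, treated on DIV 13 or 15 at 0.03-40 uM. Spontaneous activity recorded 40 min before and 40 min after compound at 37 C; percent change in mean spikes per single-electrode burst per well, fitted in the loss direction versus DMSO.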

[5] = CCTE_Shafer_MEA_acute_interburst_interval_mean: CCTE's Neural Acute Assay for Mean Interburst Interval, Shafer Lab (AID 2284016);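 note: percent change of mean interburst interval versus each well's own pre-dose baseline; curves fitted for decrease in interburst interval relative to DMSO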
In short: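 Primary rat cortical neurons on 16-electrode MEA wells were recorded 40 min at baseline on DIV 13 or 15, then 40 min after compound (0.03-40 uM), at 37 C. Value is percent change in mean interburst interval per well, DMSO as negative control.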

[6] = CCTE_Shafer_MEA_acute_burst_percentage_mean: CCTE's Neural Acute Assay for Percentage of Spikes in a Burst, Shafer Lab (AID 2284017)
In short: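 Primary rat cortical neurons on 16-electrode MEA wells; 40 min baseline recorded at DIV 13 or 15, then 40 min after compound (0.03-40 uM) at 37 C. Well-mean fraction of spikes in single-electrode bursts; percent change from baseline, DMSO as negative control.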

[7] = CCTE_Shafer_MEA_acute_burst_percentage_std: CCTE's Neural Acute Assay for Standard Deviation of Burst Percentage, Shafer Lab (AID 2284018);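 note: fitted in the negative direction so actives lower burst percentage SD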
In short: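 Value is percent change from baseline in the across-electrode SD of spikes-in-bursts percentage, wells with >/= 10 active electrodes. Acute 40-min exposure to 0.03-40 uM on DIV 13 or 15 rat cortical cultures, recorded at 37 C after 40-min baseline.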

[8] = CCTE_Shafer_MEA_acute_per_network_burst_spike_number_mean: CCTE's Neural Acute Assay for Average Number of Spikes in a Network Burst, Shafer Lab (AID 2284019)
In short: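 Percent change from baseline in mean spikes per network burst, spikes detected at 8x rms noise. Each compound at 0.03-40 uM in at least three wells of rat cortical cultures, recorded 40 min before and 40 min during exposure.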

[9] = CCTE_Shafer_MEA_acute_per_network_burst_spike_number_std: CCTE's Neural Acute Assay for Standard Deviation of Number of Spikes in a Network Burst, Shafer Lab (AID 2284020);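 note: fitted for decrease in spike-number SD versus DMSO so actives lower it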
In short: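 Endpoint: percent change from 40 min baseline in standard deviation of spikes per network burst, after 40 min compound exposure (0.03-40 uM, 37 C). Cortical rat neurons on MEA at DIV 13 or 15; spikes detected at 8x rms noise, 300-5000 Hz band-pass.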

[10] = CCTE_Shafer_MEA_acute_per_network_burst_electrodes_number_mean: CCTE's Neural Acute Assay for Mean Number of Electrodes in a Network Burst, Shafer Lab (AID 2284021);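 note: curves fitted for decreases only so hits reduce electrodes per burst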
In short: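 Rat primary cortical neurons on 48-well MEAs, DIV 13 or 15, were treated at 0.03-40 uM. Spikes were detected at 8x rms noise and recorded at 37 C. The mean electrodes per network burst in a 40 min exposure recording was expressed as percent change from a 40 min baseline.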

[11] = CCTE_Shafer_MEA_acute_network_burst_percentage: CCTE's Neural Acute Assay for Percentage of Network Bursts, Shafer Lab (AID 2284022);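 note: curves fitted for loss so actives lower network burst percentage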
In short: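 Rat primary cortical neuron networks on 48-well MEA plates, DIV 13 or 15, treated acutely with compound (0.03-40 uM, at least three wells). Percent of spikes within network bursts compared between 40-min recordings before and during exposure at 37 C, expressed as percent change.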

[12] = CCTE_Shafer_MEA_acute_cross_correlation_area: CCTE's Neural Acute Assay for Area of Cross Correlation, Shafer Lab (AID 2284024);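 note: curves fitted for loss of cross-correlation area so actives lower synchrony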
In short: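 Rat primary cortical neurons on 48-well MEA, DIV 13 or 15; compounds 0.03-40 uM. Baseline and post-exposure 40 min recordings at 37 C; percent change in area under pooled inter-electrode cross-correlation near zero lag, relative to DMSO.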

[13] = CCTE_Shafer_MEA_acute_cross_correlation_HWHM: CCTE's Neural Acute Assay for Cross Correlation at Half Width at Half Maximum, Shafer Lab (AID 2284026);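 note: spontaneous network firing of rat primary cortical neurons on multiwell microelectrode arrays; percent change per well from pre-dose baseline in spike cross-correlogram half width; hits are a decrease in cross-correlogram half width relative to DMSO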
In short: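 Rat primary cortical neurons on 48-well MEA plates; 40-min baseline and 40-min post-exposure recordings at 37 C on DIV 13 or 15, compounds 0.03-40 uM. Spikes detected at 8x rms noise; percent change in cross-correlogram HWHM per well vs baseline.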

[14] = CCTE_Shafer_MEA_acute_synchrony_index: CCTE's Neural Acute Assay for Synchrony, Shafer Lab (AID 2284027);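 note: network synchrony index of spontaneous spiking in primary rat cortical neurons on MEAs; fitted for loss of signal so actives lower synchrony relative to DMSO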
In short: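 Acute exposure of rat primary cortical neurons (DIV 13 or 15) at 0.03-40 uM. Synchrony index, 40 min before vs after, as % change relative to DMSO control.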

[15] = CCTE_Shafer_MEA_dev_firing_rate_mean: CCTE's Neural Network Formation Assay for Mean Firing Rate, Shafer Lab (AID 2284031)
In short: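 Extracellular spike frequency, AUC over DIV 5–12 recordings, in rat cortical neuron MEA cultures dosed from plating; loss direction vs DMSO.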

[16] = CCTE_Shafer_MEA_dev_per_burst_spike_percent: CCTE's Neural Network Formation Assay for Percent of Spikes in a Burst, Shafer Lab (AID 2284032)
In short: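 Value is trapezoidal AUC over recordings on days 5, 7, 9 and 12 of the well-mean fraction of spikes falling in single-electrode bursts; rat cortical cultures exposed continuously from plating, treatment renewed DIV 5 and 9, fitted downward against DMSO.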

[17] = CCTE_Shafer_MEA_dev_active_electrodes_number: CCTE's Neural Network Formation Assay for Number of Active Electrodes, Shafer Lab (AID 2284040; active = hit-call score of the fitted dose curve at least 0.9, where 1 is the maximum)
In short: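 Developing rat cortical networks on MEAs, exposed DIV 0–12. Value is the AUC of active-electrode counts (≥5 spikes/min) from days 5, 7, 9, 12, relative to DMSO.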

[18] = CCTE_Shafer_MEA_dev_burst_rate: CCTE's Neural Network Formation Assay for Burst Rate, Shafer Lab (AID 2284042)
In short: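 Rat primary cortical cultures on PEI/laminin MEA; compound from plating, re-dosed at DIV 5, 9 media change. Single-electrode bursts/recording length, well mean of active electrodes; AUC over DIV 5–12 recordings; loss-of-signal vs DMSO.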

[19] = CCTE_Shafer_MEA_dev_burst_duration_mean: CCTE's Neural Network Formation Assay for Mean Burst Duration, Shafer Lab (AID 2284045)
In short: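 Mean single-electrode burst duration (first to last spike), averaged over bursting electrodes per well, then integrated as area-under-curve across recordings at days 5, 7, 9 and 12. Rat cortical cultures on MEAs, compound present from plating, refreshed at feeds.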

[20] = CCTE_Shafer_MEA_dev_inter_network_spike_interval_mean: CCTE's Neural Network Formation Assay for Mean Inter-network Spike Interval, Shafer Lab (AID 2284047)
In short: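 Primary rat cortical neurons on PEI-coated 48-well MEAs (16 electrodes/well) were exposed from plating day 0 to DIV 12, with dosing renewed at DIV 5 and 9. Recordings at DIV 5, 7, 9, 12 were collapsed by trapezoidal AUC, loss-of-signal fit vs DMSO.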

[21] = CCTE_Shafer_MEA_dev_network_spike_number: CCTE's Neural Network Formation Assay for Number of Network Spikes, Shafer Lab (AID 2284048);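 note: synchronized bursts across electrodes counted on days 5 7 9 12 and integrated as AUC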
In short: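 Number of network spikes (coordinated firing across electrodes) recorded on days 5, 7, 9 and 12 and summarised as area under the curve. Rat cortical cultures on MEA, continuous compound exposure with full medium/treatment exchange at DIV 5 and 9.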

[22] = CCTE_Shafer_MEA_dev_network_spike_peak: CCTE's Neural Network Formation Assay for Mean Number of Electrodes in Network Spike, Shafer Lab (AID 2284049)
In short: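 Rat cortical primary culture, 1.5 x 10^5 cells/well, 48-well MEA (16 electrodes/well). Dosing day 0 through DIV 12, full media/compound exchange DIV 5, 9. AxIS adaptive spike detection; AUC over days 5/7/9/12; loss-of-signal vs DMSO.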

[23] = CCTE_Shafer_MEA_dev_spike_duration_mean: CCTE's Neural Network Formation Assay for Mean Spike Duration, Shafer Lab (AID 2284051);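 note: mean network spike duration pooled as area under curve over DIV 5 to 12 recordings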
In short: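 Rat cortical primary cultures, 48-well MEA (16 electrodes/well); compound from plating, renewed DIV 5, 9. Network spike duration (AxIS adaptive detector) recorded DIV 5/7/9/12, combined as trapezoidal AUC; loss direction vs DMSO.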

[24] = CCTE_Shafer_MEA_dev_network_spike_duration_std: CCTE's Neural Network Formation Assay for Standard Deviation of Network Spike Duration, Shafer Lab (AID 2284052);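 note: hits are decreases in network spike duration SD versus DMSO vehicle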
In short: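 Rat cortical cultures, 1.5 x 10^5 cells/well, exposed continuously from plating to DIV 12 with media/compound renewal at DIV 5, 9. Spontaneous activity recorded DIV 5/7/9/12, AxIS adaptive spike detector; AUC across days; negative direction vs DMSO.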

Q: With `CP(=O)(O)CCC(N)C(=O)O` (centres undefined) as the compound, how does the outcome [1] read?
A: Its outcome is “inactive”.

Q: And the outcome [2]?
A: Its outcome is “inactive”.

Q: And the AC50 [3]?
A: Its AC50 is 35 µM (active).

Q: What about the AC50 [4] of the same compound?
A: The AC50 was 50 µM (active).

Q: And the outcome [5]?
A: The outcome was “inactive”.

Q: And the outcome [6]?
A: The outcome was “inactive”.

Q: And the outcome [7]?
A: Its outcome is “inactive”.

Q: And the outcome [8]?
A: Its outcome is “inactive”.

Q: And the outcome [9]?
A: Its outcome is “inactive”.

Q: And the outcome [10]?
A: The outcome was “inactive”.

Q: And the outcome [11]?
A: Its outcome is “inactive”.

Q: And the outcome [12]?
A: Its outcome is “inactive”.

Q: What about the outcome [13] of the same compound?
A: The outcome was “inactive”.

Q: And the outcome [14]?
A: Its outcome is “inactive”.

Q: And the outcome [15]?
A: Its outcome is “inactive”.

Q: What about the outcome [16] of the same compound?
A: The outcome was “inactive”.

Q: And the outcome [17]?
A: The outcome was “inactive”.

Q: And the outcome [18]?
A: The outcome was “inactive”.

Q: What about the outcome [19] of the same compound?
A: The outcome was “inactive”.

Q: What about the outcome [20] of the same compound?
A: Its outcome is “inactive”.

Q: What about the outcome [21] of the same compound?
A: The outcome was “inactive”.

Q: What about the outcome [22] of the same compound?
A: The outcome was “inactive”.

Q: And the outcome [23]?
A: Its outcome is “inactive”.

Q: And the outcome [24]?
A: Its outcome is “inactive”.
